The values that follow are results of earlier work, collected in PubChem BioAssay AID977611.

The nature of the data set: PubChem AID 977611. The following applies: PDB protein-ligand complexes, literature Kd.

The campaign covered roughly 3,900 compounds. About 3,900 (100%) were called active. No cut-off is given here; in the data, nearly all actives have Kd up to about 4200 µM. So high a share suggests a set chosen from earlier hits. The list shows a part of the results. Where a SMILES comes first, the peptide text is derived from it. Non-standard residues stand in square brackets, D forms with d. Square brackets hold non-standard residues; d marks the D form. Residues, ends and D or L forms follow the SMILES beside them. Peptide text beside a SMILES is read from it. [ ]: non-standard residue; d: D form. Orn(CH(NH2)2) = NC(N)NCCC[C@H](N)C(=O)O; Nva = CCC[C@H](N)C(=O)O

With `O=C(O)[C@@H]1COc2ccccc2O1`, the Kd (in general, the concentration at which binding is half-saturated) is 700 µM (active) (protein: Pantothenate synthetase (T2A, E77G mutation), PDB entry 4de5) and 900 µM (active) (protein: Pantothenate synthetase (T2A, E77G mutation), PDB entry 4g5f).
Take `CC(C)C[C@H](NC(=O)[C@H](CCCNC(N)N)NC(=O)[C@H](CCC(N)=O)NC(=O)[C@H](Cc1ccc(O)cc1)NC(=O)[C@@H](N)CC(=O)O)C(=O)O` (H-DYQ[Orn(CH(NH2)2)]L-OH): the dissociation constant Kd (protein: AP-3 complex subunit mu-1, PDB entry 4ikn) was 14 µM (active).
`CC(=O)NCCCC[C@H](NC(=O)[C@H](CCCNC(N)N)NC(=O)CNC(=O)[C@H](Cc1ccc(O)cc1)NC(=O)[C@@H](N)CO)C(=O)N[C@@H](CCCCN)C(=O)N[C@@H](CCCNC(N)N)C(=O)N[C@@H](CCCNC(N)N)C(=O)N[C@@H](CCC(N)=O)C(=O)N[C@@H](CCCNC(N)N)C(=O)N[C@@H](CS)C(=O)O` (H-SYG[Orn(CH(NH2)2)]K(Ac)K[Orn(CH(NH2)2)][Orn(CH(NH2)2)]Q[Orn(CH(NH2)2)]C-OH): the dissociation constant Kd (protein: p300/CBP-associated factor (PCAF), PDB entry 1jm4) was 10 µM (active).
`CC(C)C[C@H](NC(=O)[C@H](CCC(N)=O)NC(=O)[C@H](CS)NC(=O)[C@H](CO)NC(=O)[C@@H](N)CC(C)C)C(=O)N[C@@H](Cc1ccc(O)cc1)C(=O)N[C@@H](CCC(N)=O)C(=O)N[C@@H](CCCNC(N)N)C(=O)O` (H-LSCQLYQ[Orn(CH(NH2)2)]-OH): where the note is “protein: Thymidylate synthase, PDB entry 3n5e”, the dissociation constant (Kd) was 0.151 µM (active).
In the case of H-AEDDVE-OH, under “protein: AH RECEPTOR-INTERACTING PROTEIN, PDB entry 4apo”, the equilibrium dissociation constant (Kd) is 12.3 µM (active).
With `CSCC[C@H](NC(=O)[C@H](CCCNC(N)N)NC(=O)[C@H](CO)NC(=O)[C@H](C)N)C(=O)N[C@@H](CCC(=O)O)C(=O)N[C@@H](CCC(=O)O)C(=O)N[C@H](C(=O)N[C@@H](CC(=O)O)C(=O)O)C(C)C` (H-AS[Orn(CH(NH2)2)]MEEVD-OH), for the setting “protein: Protein UNC-45, PDB entry 4i2z”, the dissociation constant Kd was 13.5 µM (active).
On to `CSCC[C@H](N)C(=O)N[C@@H](C)C(=O)N[C@@H](CO)C(=O)O` (H-Met-Ala-Ser-OH), for which the Kd (protein: human-like mitochondrial peptide deformylase (G47C, L112E mutant), PDB entry 4je8) was 6.1 µM (active).
Turning to `CC(C)[C@H](NC(=O)[C@H](CC(=O)O)NC(=O)[C@@H](NC(=O)[C@H](CC(=O)O)NC(=O)[C@H](CO[P+](O)(O)O)NC(=O)[C@@H](N)CC(=O)O)[C@@H](C)O[P+](O)(O)O)C(=O)N[C@@H](CCC(=O)O)C(=O)N[C@@H](CCC(=O)O)C(=O)O`, the dissociation constant (Kd) (protein: DNA topoisomerase 2-binding protein 1, PDB entry 3ueo) is 94 µM (active).
Turning to `CSCC[C@H](NC(=O)[C@H](CCC(=O)O)NC(=O)[C@@H](NC(=O)[C@H](CC(=O)O)NC(=O)[C@H](C)N)[C@@H](C)O)C(=O)N[C@@H](CCC(=O)O)C(=O)N[C@@H](CCC(=O)O)C(=O)N[C@H](C(=O)N[C@@H](CC(=O)O)C(=O)O)C(C)C` (H-ADTEMEEVD-OH), the equilibrium dissociation constant (Kd) (protein: TPR repeat-containing protein associated with Hsp90, PDB entry 2lsv) is 5.41 µM (active).
As for `CCC[C@H](NC(=O)[C@@H](N)CO)C(=O)N[C@@H](CCSC)C(=O)N[C@@H](C)C(=O)N[C@@H](CCC(=O)O)C(=O)N[C@H](C(=O)N[C@@H](CC(=O)O)C(=O)O)C(C)C` (H-S[Nva]MAEVD-OH), the equilibrium dissociation constant (Kd) (protein: AH RECEPTOR-INTERACTING PROTEIN, PDB entry 4aif) was 14.4 µM (active).
Consider `CC(=O)N[C@@H](CC(=O)O)C(=O)N[C@@H](CCC(=O)O)C(=O)N[C@H](C(=O)N[C@@H](CC(=O)O)[C@@H](C)O)C(C)C`, for which the Kd (protein: Procaspase-3 (D175A mutation), PDB entry 4jr0) is 0.0063 µM (active).
For `CC(C)C[C@H](NC(=O)[C@H](CCC(=O)O)NC(=O)CNC(=O)[C@@H](NC(=O)[C@H](CO[P+](O)(O)O)NC(=O)[C@@H]1CCCN1C(=O)[C@H](CC(=O)O)NC(=O)[C@@H](NC(=O)[C@H](CCC(=O)O)NC(=O)[C@@H](N)CCCCN)C(C)C)[C@@H](C)O)C(=O)N[C@@H](CCC(N)=O)C(=O)O`, the dissociation constant Kd (protein: Kelch-like ECH-associated protein 1, PDB entry 3wdz) was 0.12 µM (active).
On to `CSCC[C@H](NC(=O)[C@H](CCCCN)NC(=O)[C@H](CCC(=O)O)NC(=O)[C@H](CCCCN)NC(=O)[C@H](CCCNC(N)N)NC(=O)[C@@H]1CCCN1C(=O)[C@@H]1CCCN1C(=O)[C@@H](NC(=O)[C@H](CC(C)C)NC(=O)[C@@H]1CCCN1C(=O)[C@@H]1CCCN1C(=O)[C@H](CCC(N)=O)NC(=O)CN)C(C)C)C(=O)N[C@@H](CCCNC(N)N)C(=O)NCC(=O)N[C@@H](CCCCN)C(=O)O` (H-GQPPLVPP[Orn(CH(NH2)2)]KEKM[Orn(CH(NH2)2)]GK-OH), for which the dissociation constant (Kd) (protein: Grb2-related adaptor protein 2(SH3 domain), PDB entry 1uti) is 2.4 µM (active).
Take `CC(C)C[C@H](NC(=O)[C@H](CCCNC(N)N)NC(=O)[C@@H](N)CCCNC(N)N)C(=O)N[C@@H](CCC(N)=O)C(=O)N[C@@H](CCCCN)C(=O)NCC(=O)N[C@@H](CC(N)=O)C(=O)N[C@@H](CC(C)C)C(=O)N1CCC[C@H]1C(=O)N[C@H](C(=O)N[C@@H](CCCNC(N)N)C(=O)O)C(C)C` (H-[Orn(CH(NH2)2)][Orn(CH(NH2)2)]LQKGNLPV[Orn(CH(NH2)2)]-OH): the Kd (protein: ERK2, PDB entry 2fys) was 44 µM (active).
With `CSCC[C@H](NC(=O)[C@@H]1CCCN1C(=O)[C@@H](N)[C@@H](C)O)C(=O)N[C@H](C(=O)N[C@@H](CC(N)=O)C(=O)N[C@@H](CCCNC(N)N)C(=O)N[C@@H](CCC(=O)O)C(=O)N[C@@H](CC(N)=O)C(=O)N[C@@H](CCCCN)C(=O)O)C(C)C` (H-TPMVN[Orn(CH(NH2)2)]ENK-OH), the Kd (protein: STAM2 SH3 domain, PDB entry 1uj0) is 27 µM (active).
